In PubChem BioAssay (NCI):
About 83,000 compounds went through this panel and 20% of them were active in at least one assay; those are over-represented in the sample as a whole.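 Activity criterion: percent growth below 10, measured after cells in 96-well plates were exposed to a single compound concentration for 48 hours.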 Calls of active or inactive are those of the source.

Columns and labels:
Experiment in all cases: NCI-60 one-dose screen, 48 h (100 = growth as untreated, 0 = no growth, -100 = all killed)
Conditions in all cases: 10 µM unless noted
[1] = test system: NCI-H23 lung
[2] = test system: NCI-H226 lung
[3] = test system: NCI-H322M lung
[4] = test system: HOP-62 NSCLC
[5] = test system: NCI-H460 lung
[6] = test system: HOP-92 NSCLC
[7] = test system: NCI-H522 lung
[8] = test system: 786-0 renal
[9] = test system: COLO 205 colon
[10] = test system: A549/ATCC NSCLC

Measured: growth

CC1(C)N=c2cc3c(cc2N1c1ccc(Cl)cc1)=Nc1ccccc1N3c1ccc(Cl)cc1
active: [1] 9.73% | [4] -19.2% | [6] -26.6% | [7] -22.1%
inactive: [2] 53% | [3] 75.2% | [5] 46.5% | [8] 11.8% | [9] 39.1%

CN(C)c1ccc(C(=C2C=CC(=[N+](C)C)C=C2)c2ccc(N(C)C)cc2)cc1
active: [1] -19.9% | [2] -73.1% | [3] -42.2% | [4] -75.5% | [5] -39% | [6] -70.1% | [7] -44.9% | [8] -96.2% | [9] -84.3%

O=C(c1ccccc1)c1cc2ccccc2oc1=O
inactive: [1] 94.5% | [2] 86.3% | [3] 97.7% | [4] 88.6% | [5] 117% | [6] 51.3% | [7] 95% | [10] 95.9% | [8] 102% | [9] 119%

Fc1ccc(NCCS)cc1
inactive: [1] 97.4% | [2] 104% | [3] 103% | [4] 99.6% | [5] 102% | [6] 103% | [7] 90% | [10] 92.7% | [9] 108%

N#CC(I)CS(=O)(=O)c1ccccc1 (centres undefined)
active: [9] -27.5%
inactive: [1] 101% | [2] 105% | [3] 124% | [4] 98.6% | [5] 114% | [6] 94.5% | [10] 93.3% | [8] 107%

CCOC(=O)C1=C(C(=O)c2ccccc2)C(c2cccc([N+](=O)[O-])c2)C(C(=O)c2ccccc2)=C(C(=O)OCC)N1
inactive: [1] 86.3% | [2] 84.9% | [3] 94.1% | [4] 93% | [5] 98.8% | [6] 85.6% | [10] 95.3% | [8] 93.9% | [9] 114%

CCC(=O)c1cc([N+](=O)[O-])c(Br)s1
inactive: [1] 93.4% | [2] 99.1% | [3] 101% | [4] 101% | [5] 108% | [6] 89.1% | [10] 105% | [8] 109% | [9] 11.5%

O=C(Cc1ccccc1)C(F)(F)F
inactive: [1] 103% | [2] 105% | [3] 94.2% | [4] 102% | [5] 103% | [6] 104% | [7] 107% | [10] 105% | [8] 94% | [9] 104%

C/C(=N\NC(=S)N1CC2CCC(CC2)C1)c1ccccn1
inactive: [1] 30.4% | [2] 11.7% | [4] 24% | [6] 34.1% | [7] 16.8%
active: [3] 4.2% | [5] -3.66% | [10] 5.42% | [8] 3.86% | [9] 4.4%

O=C(Cc1nc2cc(Cl)c(Cl)cc2nc1CC(=O)c1ccccc1)c1ccccc1
inactive: [1] 77.3% | [2] 70.4% | [3] 80.9% | [4] 70.5% | [5] 73.4% | [6] 67.3% | [7] 58.2% | [10] 74.4% | [8] 67.6% | [9] 76.3%

O=C(O)c1ccc2c(c1)C(=O)c1ccccc1C2=O
inactive: [1] 103% | [2] 92% | [3] 102% | [4] 90.9% | [5] 105% | [6] 93.9% | [7] 98.6% | [8] 103% | [9] 100%

CCCCCCCCCCCCCCCC[N+]1(C)CCCC1c1cccnc1 (centres undefined)
active: [6] 5.98% | [9] -21.7%
inactive: [1] 25.3% | [2] 41.4% | [3] 88.7% | [4] 53.7% | [5] 23.6% | [7] 41.2% | [10] 41.8% | [8] 52.7%

CC1=CC(=O)C=CC1(C)C(Cl)(Cl)Cl (centres undefined)
inactive: [1] 100% | [2] 95.2% | [3] 102% | [4] 84.7% | [5] 104% | [6] 106% | [10] 68.4% | [8] 101% | [9] 89.7%

Cc1c(O)ccc(SC#N)c1C
inactive: [1] 98% | [2] 109% | [3] 117% | [4] 100% | [5] 99.5% | [6] 92.2% | [10] 108% | [9] 96.9%

CC(C)=C1C=C2CC[C@@H]3[C@](C)(CCC[C@@]3(C)C(=O)O)[C@H]2CC1
inactive: [1] 101% | [2] 103% | [3] 94.8% | [4] 93.6% | [5] 106% | [6] 97.2% | [7] 96.2% | [8] 95.9% | [9] 107%

CCCOC(=O)c1nc(N(CC2CCCCC2)C(=O)NC)sc1/N=C/c1ccccc1
inactive: [1] 31.1% | [2] 56.8% | [3] 57.9% | [4] 25.5% | [6] 15.5% | [10] 13.6% | [9] 18.6%
active: [5] 2.34% | [7] -18.4% | [8] 9.27%

CC(C)c1ccc(Nc2n[nH]c(=S)s2)cc1
inactive: [1] 87.1% | [2] 105% | [3] 102% | [4] 99.4% | [5] 114% | [6] 82.6% | [10] 101% | [8] 96.8% | [9] 116%

CCOC(=O)c1cc(CC)sc1NC(=O)CC(C)=O
inactive: [1] 43.2% | [2] 70.1% | [3] 95.3% | [4] 73% | [5] 50.9% | [6] 59% | [7] 34.4% | [10] 78% | [8] 54.5% | [9] 90.2%

S=C(SSC(=S)N1CCOCC1)N1CCOCC1
active: [5] 2.9% | [7] -50.2%
inactive: [1] 48.9% | [2] 94.5% | [3] 116% | [4] 104% | [6] 122% | [10] 57.2% | [8] 103% | [9] 28.6%

CCCCCCCCCCCCCCCCSC(=NCC)NCC
inactive: [1] 39.4% | [2] 85.7% | [3] 17.4% | [4] 25.9% | [7] 23.5% | [8] 11.1%
active: [5] -83.9% | [6] -21.3% | [10] -19.9% | [9] -98.7%

c1ccc(-c2cc3cc4ccccc4cn3c2)cc1
inactive: [1] 89.3% | [2] 73.1% | [3] 99.6% | [4] 78.7% | [5] 88.3% | [6] 76.5% | [7] 79.4% | [10] 89.9% | [8] 102% | [9] 95.1%

CCC1C[N+]2=C(c3cc(OC)c(OC)cc3CC2)c2c1cc1n2CCc2cc(OC)c(OC)cc2-1 (centres undefined)
inactive: [1] 43% | [2] 65.7% | [3] 98.6% | [4] 55.9% | [5] 21.5% | [10] 56.9% | [8] 66.3%
active: [6] -2.62% | [9] -35.4%

Oc1ccc(Cl)cc1C(c1cc(Cl)ccc1O)C(Cl)(Cl)Cl
inactive: [2] 22.5% | [3] 27.7% | [4] 14.1% | [10] 28.7% | [8] 15.2% | [9] 49.4%
active: [1] -25.2% | [5] -12% | [6] -25.3%

COc1ccc2c(c1)c(CC(=O)O)c(C)n2C(=O)c1ccc(Cl)cc1
inactive: [1] 92.5% | [2] 94.8% | [3] 89.7% | [4] 100% | [5] 101% | [6] 82.8% | [7] 97.5% | [8] 77.4% | [9] 128%

CN(C)CCN(C)CC(C)(C)C(=O)/C=C/c1ccc(Cl)c(Cl)c1
active: [1] -83.2% [100 µM] | [2] -64.1% [100 µM] | [3] -98.4% [100 µM] | [4] -92.9% [100 µM] | [5] -72.8% [100 µM] | [6] -89.4% [100 µM] | [7] -89.5% [100 µM] | [10] -82% [100 µM] | [8] -93.6% [100 µM] | [9] -90.3% [100 µM]

CC1(C)OC2C(COC(c3ccccc3)(c3ccccc3)c3ccccc3)OC(c3c[nH]c4c(N)ncnc34)C2O1 (centres undefined)
inactive: [1] 62.9% | [2] 72.9% | [3] 71.3% | [4] 81.6% | [5] 41.1% | [6] 59.5% | [7] 55.9% | [10] 44.7% | [8] 62.8% | [9] 68.3%

Oc1c(Cl)cc(Cl)cc1C(c1cc(Cl)cc(Cl)c1O)C(Cl)(Cl)Cl
active: [1] -19.9% | [2] 5.37% | [3] -21.8% | [4] -6.29% | [5] -20.7% | [7] -12.8% | [10] 1.48% | [8] 9.47% | [9] -90.9%

CCN(CC)c1ccc(/C=C\C(=O)c2ccc(NC(C)=O)cc2)cc1
inactive: [1] 75.2% | [2] 99.6% | [3] 111% | [4] 56.2% | [5] 82.2% | [6] 70.9% | [10] 56.8% | [9] 49.4%

Cn1c(-c2ccccc2)c(/C=C/C2=[N+](C)c3ccccc3C2(C)C)c2ccccc21
active: [1] 7.45% | [6] -17.1% | [7] -28.6% | [10] 6.27% | [9] -83.9%
inactive: [2] 13.5% | [3] 50.3% | [4] 10.2% | [8] 24.2%

CCCN(CCC)C(=O)c1ccc(C)cc1
inactive: [1] 99.3% | [2] 81.2% | [3] 111% | [4] 80% | [6] 66.3% | [7] 82.3% | [10] 93.2% | [8] 98%
